# High-throughput results (PubChem)
# The list is not random: actives were taken first. Their share in the collection is about 10%.
# NPR1 antag = Natriuretic polypeptide receptor (hNpr1) antagonism - Primary qHTS; Atrial natriuretic peptide receptor 1 (Homo sapiens), P16066; HEK293 hNpr1 GloSensor cGMP, ANP-stimulated luminescence; Potency, µM (doses to about 46.3 µM), hits mostly inhibitors; actives 1.6% (n = 76,000); calls by dose curve; further: nearly all actives have a fitted effect of over 60% in size
#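 HEK293 cells stably expressing human Npr1 and cGMP GloSensor pGS-40F, loaded 2 h with 2% GloSensor reagent, given compound 30 min at room temperature. Luminescence read before and 20 min after 0.1 nM hNppA.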
# 3T3 cytotox = Cytotoxic Profiling in NIH 3T3 Cell Line of Diverse Libraries Using Quantitative High-Throughput Screening | NIH 3T3 viability, CellTiter-Glo ATP luminescence, 48-72 h | Potency, µM (highest dose often 96.7 µM), most hits filed as inhibitors | actives 4.3% (n = 94,000) | AID 1345082, 2018; further: nearly all actives have a fitted effect of over 55% in size
#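 NIH 3T3 cells at 400 cells/well received 23 nL of compound by pintool and were incubated 48 or 72 h at 37 °C. Viability was read as ATP-coupled CellTiter-Glo luminescence.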
# HEK cytotox = Cytotoxic Profiling in HEK 293 Cell Line of Diverse Libraries Using Quantitative High-Throughput Screening. actives 6.6% (n = 94,000). Potency, µM (doses to about 115 µM), most hits filed as inhibitors. HEK 293 viability, ATP luminescence (CellTiter-Glo), 48-72 h; further: nearly all actives have a fitted effect of over 60% in size
#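 Luminescence from cellular ATP, measured with CellTiter-Glo, indicates HEK 293 viability. Cells plated at 250 cells/well are treated with compound for 48 or 72 hr at 37 degree Celsius before reagent addition.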
# GPT2 inhibitor = Primary qHTS assay for inhibitors of Glutamate pyruvate transaminase 2 (GPT2); Potency, µM (series often up to 57.7 µM), hits mostly inhibitors; actives 0.25% (n = 100,000); Recombinant GPT2, coupled pyruvate oxidase/HRP Amplex Red fluorescence; AID 1671188, 2021; Alanine aminotransferase 2 (Homo sapiens), Q8TD30; further: nearly all actives have a fitted effect of over 60% in size
#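 Inhibition is scored from Amplex Red fluorescence generated when pyruvate oxidase and HRP act on pyruvate released by GPT2. Reactions contain 10ng/uL enzyme, 250uM a-KG and 2mM L-alanine and run 30 min at room temperature.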
# FLuc inh-1 = Firefly luciferase inhibition profiling of diverse chemical library using quantitative high-throughput screening; Luciferin 4-monooxygenase (Photinus pyralis), P08659; purified P. pyralis luciferase, luminescence, biochemical; Potency, µM (highest dose often 115 µM), most hits filed as inhibitors; actives 2.5% (n = 76,000); AID 1347043, 2019; further: nearly all actives have a fitted effect of over 65% in size
# Target sequence (P08659 whole entry, looked up): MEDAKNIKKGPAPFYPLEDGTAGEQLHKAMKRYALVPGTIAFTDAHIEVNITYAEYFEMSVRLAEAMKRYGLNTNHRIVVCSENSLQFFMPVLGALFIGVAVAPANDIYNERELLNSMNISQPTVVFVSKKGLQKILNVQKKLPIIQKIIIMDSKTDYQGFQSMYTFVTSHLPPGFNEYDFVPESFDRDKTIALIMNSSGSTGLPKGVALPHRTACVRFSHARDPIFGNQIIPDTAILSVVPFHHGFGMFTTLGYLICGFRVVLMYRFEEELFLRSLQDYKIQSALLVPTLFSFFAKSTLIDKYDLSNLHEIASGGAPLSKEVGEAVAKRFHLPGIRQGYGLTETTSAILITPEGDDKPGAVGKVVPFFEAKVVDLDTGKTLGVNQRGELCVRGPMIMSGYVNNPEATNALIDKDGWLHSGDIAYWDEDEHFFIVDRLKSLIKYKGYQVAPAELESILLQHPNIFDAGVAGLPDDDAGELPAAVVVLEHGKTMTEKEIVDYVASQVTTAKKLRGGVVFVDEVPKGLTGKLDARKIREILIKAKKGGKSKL
#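 FLuc 10nM, D-luciferin 10uM, ATP 10uM, Mg acetate 10mM, Tris acetate pH 7.5, Tween/BSA; cpd qHTS; enzyme added last; CCD luminescence.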
# FLuc SDR no ATP = Firefly luciferase (FLuc-C-HiBiT) SDR gain of signal screen - without ATP; shares compounds with FLuc inh-1; Purified FLuc-C-HiBiT, Nano-Glo HiBiT luminescence, no ATP; Potency, µM (highest dose often 32.7 µM), actives largely listed as activators; actives 7.8% (n = 1,300); further: nearly all actives have a fitted effect of over 55% in size
# FLuc SDR ATP = Firefly luciferase (FLuc-C-HiBiT) SDR gain of signal screen - plus ATP. Potency, µM (series often up to 32.7 µM), hits mostly activators. purified FLuc-C-HiBiT + ATP, HiBiT complementation luminescence. shares compounds with FLuc inh-1. actives 8.7% (n = 1,300);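 further: signal reports ligand binding via conformational change of the enzyme rather than luciferase catalysis; nearly all actives have a fitted effect of over 55% in size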
# FLuc inh-2 = Firefly luciferase (FLuc-C-HiBiT) enzymatic inhibition screen - Functional assay; Potency, µM (titrated, usually from 32.7 µM), actives largely listed as inhibitors; actives 42% (n = 1,300); purified FLuc-C-HiBiT enzyme, luciferin luminescence; shares compounds with FLuc inh-1; further: nearly all actives have a fitted effect of over 70% in size
# A number is an active result; i = inactive; ? = inconclusive; nt = no result given; [ ] = dose if it differs, or a comment. Unless noted, the call rests on the fitted dose curve; in most records, active means well fitted curve in the direction sought with a large enough effect; inconclusive means small, poorly fitted or top-dose-only effect, or another doubt; inactive means no such curve, though single readings can be large; an effect the other way counts as inactive or inconclusive.
SMILES,NPR1 antag,3T3 cytotox,HEK cytotox,GPT2 inhibitor,FLuc inh-1,FLuc SDR no ATP,FLuc SDR ATP,FLuc inh-2
Cc1ccc(C(=O)Nc2cccc3cccnc23)cc1Cl,nt,nt,nt,nt,nt,i,i,i
Cc1ccc(NC(=O)c2ccc(CN3C(=O)NC4(CCOCC4)C3=O)cc2)cc1C,?,i,?,i,10µM,?,i,?
COc1ccc(-c2nc(-c3c(C)noc3C)cc3cc(CO)oc23)cn1,i,?,?,i,i,nt,nt,nt
COc1ccccc1OC(C)C(=O)Nc1cccc(-c2nc3ccccc3s2)c1 (centres undefined),nt,nt,nt,nt,nt,i,i,?
CCOC(=O)C1(Cc2ccccc2Cl)CCN(Cc2cccnc2)CC1,i,?,?,i,i,nt,nt,nt
Cc1cccc(-c2cc(C3CCN(C(=O)Nc4ccccc4Cl)CC3)[nH]n2)c1,i,?,?,i,i,nt,nt,nt
CC(C)c1ccc(C2=CC(c3ccc(C(C)C)cc3)n3nnnc3N2)cc1 (centres undefined),nt,nt,nt,nt,nt,i,i,i
Cc1ccc(-c2cc(C(=O)N3CCC(Cc4nncn4CC4CC4)CC3)c3ccccc3n2)cc1C,?,20µM,?,i,1.58µM,12.4µM,?,1.97µM
COc1ccc(-c2cn3nc(SCC(=O)Nc4ccccc4F)ccc3n2)cc1,nt,nt,nt,nt,nt,?,i,?
COc1cccc(-c2ccc(C(=O)N3CCC(NC(=O)c4ccc(C)cc4)CC3)cc2)c1,nt,i,?,i,nt,nt,nt,nt
OC[C@@H]1CNC[C@H]1C1CCN(Cc2ccncc2)CC1,i,i,i,i,i,nt,nt,nt
COc1ccccc1-c1nc(C(=O)NCCc2ccc(Cl)cc2)n2ccccc12,nt,i,i,i,nt,nt,nt,nt
CC(C)=C1CC2C(CCC2(C)O)C(C)(O)CC1=O (centres undefined),nt,nt,nt,i,nt,nt,nt,nt
O=C(Nc1ccc(F)cc1)c1cc2cccnn2n1,i,?,?,i,14.1µM,i,i,?
COc1ccc(Nc2cc3c(nc2OC)nc(CCc2ccccc2)n3C)cn1,i,?,?,i,6.3µM,i,i,?
C[C@H](C(=O)N1CCCC1)C1CC[C@@]2(C)Cc3sc(-c4ccccc4)nc3[C@@H](C)[C@@H]2[C@H]1O (some centres undefined),?,?,44.7µM,i,8.91µM,3.13µM,2.21µM,1.97µM
O=C(Nc1ccc(F)c(F)c1)C1CCN(C(=O)c2ncn3c2COC(c2ccccc2)C3)CC1 (centres undefined),?,i,i,i,1µM,i,0.556µM,0.989µM
COc1cccc(OCc2nc3ccccc3n2Cc2ccccc2)c1,nt,nt,nt,nt,nt,i,i,i
Cc1ccc2nc(C3CCCN(Cc4cccs4)C3)[nH]c(=O)c2c1 (centres undefined),nt,i,?,i,nt,nt,nt,nt
CCOC(=O)N1CCc2c(sc(NCc3cccc(F)c3)c2C(=O)Nc2ccc(OC)cc2OC)C1,nt,nt,nt,nt,nt,i,?,2.5µM
c1ccc(CCc2nc3nccc(-c4ccccn4)n3n2)cc1,i,i,i,i,?,nt,nt,nt
COCc1nc(CCNC(=O)C2CC2)no1,i,i,i,i,i,nt,nt,nt
O=C(Nc1cccc(Br)c1)c1cc(-c2ccc3c(c2)OCCO3)on1,nt,nt,nt,nt,nt,?,?,0.989µM
Nc1nc2c([nH]c(=O)n2[C@H]2C[C@H](O)[C@@H](CO)O2)c(=O)[nH]1,nt,nt,nt,nt,nt,i,i,i
Clc1ccc(-c2nc(-c3ccccn3)no2)cc1Cl,nt,nt,nt,nt,nt,?,?,5.6µM
SMILES,NPR1 antag,3T3 cytotox,HEK cytotox,GPT2 inhibitor,FLuc inh-1,FLuc SDR no ATP,FLuc SDR ATP,FLuc inh-2
CC(C)(C)CN1CCNc2cc(Nc3cccnc3)ncc2C1,i,?,i,i,1.6µM,?,?,6.4µM
Cc1ccc(C(=O)Nc2ccc(-c3nc4ccccc4s3)c(O)c2)c(C)c1,nt,nt,nt,nt,nt,i,i,i
COc1ccc(NC(=O)c2cc3n(n2)CC(c2ccc(Cl)cc2)OC3)cc1 (centres undefined),?,?,?,i,?,nt,nt,nt
O=C(c1ccccn1)N1CCC(Oc2ccc(-c3noc(-c4ccccc4)n3)cc2)C1 (centres undefined),i,?,22µM,i,11µM,i,i,?
O=C1c2cnc(-c3cccc(CO)c3)nc2OCCN1c1ccccc1,?,40µM,40µM,i,3.2µM,20µM,?,11µM
COc1ccc(CC(=O)N2CCCN(c3nc4ncccc4o3)CC2)cc1,i,i,i,i,i,nt,nt,nt
C[S+](=O)([O-])c1cccc(NC(=O)c2nnn3c2CN(Cc2cccc(Cl)c2)C(=O)CC3)c1,i,?,?,i,i,nt,nt,nt
Cc1ccc(C)c(S(=O)(=O)N2CCCC(CO)(Cc3cccc(Cl)c3)C2)c1 (centres undefined),i,?,?,i,i,nt,nt,nt
COc1ccc(C2Cn3cnc(C(=O)N4CCC(C(=O)NCCc5ccccc5)CC4)c3CO2)cc1 (centres undefined),i,i,i,i,i,nt,nt,nt
CSc1cccc(NC(=O)Nc2cccc(-c3ccc(N4CCOCC4)nn3)c2)c1,?,35µM,28µM,i,0.79µM,?,?,1.6µM
CC1=C[C@@H](CNC(=O)CC(C)(C)CC(=O)O)[C@H](C(C)C)C[C@H]1Cc1nc2ccccc2n1C,i,?,i,i,i,nt,nt,nt
CCOc1ccc(C(=O)N2CCC[C@H]2c2nc(-c3ccc(OC)cc3)no2)cc1OCC,i,i,i,i,i,nt,nt,nt
Cn1c(Cn2ccnc2)nnc1C1CCCN(C(=O)CCc2ccncc2)C1 (centres undefined),i,i,i,i[11.5 µM],i,nt,nt,nt
Cc1cc(-c2cccc(COc3ccc4c(cnn4CC[S+](C)(=O)[O-])c3)c2)ccn1,10µM,25.1µM,25.1µM,i,12.6µM,i,i,?
CC(C)c1ccc(NC(=O)c2ccc(CN3C(=O)NC4(CCOCC4)C3=O)cc2)cc1,10µM,40µM,?,i,2µM,?,?,3.5µM
COCC(=O)Nc1cc(-c2ccccn2)nn1-c1ccccc1,nt,i,i,i,nt,nt,nt,nt
COCCN1C(=O)[C@@H]2C[C@@H](CN2C2CCCC2)Oc2ccccc21,i,i,?,i,i,nt,nt,nt
